Screening data from PubChem.
Compounds with a hit are over-represented: about 12% of the library has one in this group of screens.
JMJD2A Tudor inh = inhibitors of human JMJD2A Tudor domain | O75164 | AlphaScreen JMJD2A-Tudor / H3K4me3 peptide binding | Potency, µM (series often up to 114 µM), inactives show at the highest dose activity change, negative = inhibition, most hits filed as inhibitors | 4.4% of 390,000 active; note: % is set by controls: 0 for no effect and ±100 for the full control effect; nearly all actives have a fitted effect of over 50% in size
Target sequence (O75164 whole entry, looked up, the tested form may be a part): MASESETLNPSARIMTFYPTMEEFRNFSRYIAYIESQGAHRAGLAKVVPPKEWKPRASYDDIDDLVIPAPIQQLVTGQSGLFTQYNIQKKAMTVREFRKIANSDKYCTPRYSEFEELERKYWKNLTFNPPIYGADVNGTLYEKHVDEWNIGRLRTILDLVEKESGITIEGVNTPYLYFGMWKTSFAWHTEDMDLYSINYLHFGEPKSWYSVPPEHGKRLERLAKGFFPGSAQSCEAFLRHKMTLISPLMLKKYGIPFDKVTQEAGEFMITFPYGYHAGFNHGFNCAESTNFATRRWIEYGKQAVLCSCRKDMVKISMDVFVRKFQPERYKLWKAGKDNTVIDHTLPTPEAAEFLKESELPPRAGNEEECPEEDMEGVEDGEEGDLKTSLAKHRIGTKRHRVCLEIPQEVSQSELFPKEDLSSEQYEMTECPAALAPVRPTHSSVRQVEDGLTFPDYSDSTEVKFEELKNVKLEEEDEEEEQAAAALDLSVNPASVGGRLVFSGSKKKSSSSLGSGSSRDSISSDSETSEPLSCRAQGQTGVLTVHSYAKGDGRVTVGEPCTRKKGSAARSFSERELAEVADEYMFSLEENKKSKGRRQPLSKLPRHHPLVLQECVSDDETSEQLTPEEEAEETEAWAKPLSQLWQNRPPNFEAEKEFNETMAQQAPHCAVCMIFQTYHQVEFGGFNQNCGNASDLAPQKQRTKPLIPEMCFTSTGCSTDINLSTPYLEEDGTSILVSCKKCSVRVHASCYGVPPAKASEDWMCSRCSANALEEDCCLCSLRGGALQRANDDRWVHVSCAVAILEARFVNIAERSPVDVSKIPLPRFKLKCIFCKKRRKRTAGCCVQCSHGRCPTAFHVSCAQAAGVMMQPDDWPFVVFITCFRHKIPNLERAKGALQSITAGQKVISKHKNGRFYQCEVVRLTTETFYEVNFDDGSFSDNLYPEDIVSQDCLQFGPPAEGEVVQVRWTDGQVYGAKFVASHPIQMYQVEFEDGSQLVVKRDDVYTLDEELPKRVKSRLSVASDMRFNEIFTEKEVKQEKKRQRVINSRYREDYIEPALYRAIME
Sfp inh = inhibitors of Bacillus subtilis Sfp phosphopantetheinyl transferase; AID 1490; Q9F4F7; Biochemical Sfp PPTase activity, qHTS; 3.5% of 310,000 active; Potency, µM, for the others: largest response in the series, negative = inhibition, usual class: inhibitors;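 note: the enzyme is Sfp with the accession as filed and its product quenches rhodamine fluorescence; 0% = enzyme reaction without inhibitor and -100% = no enzyme wells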
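Fluorescence-quenching assay: 15 nM Sfp-PPTase preincubated 15 min at room temperature with compound, then 5 uM rhodamine-CoA and 12.5 uM BHQ-2-labelled YbbR peptide added. Fluorescence (ex 525/em 598 nm) read at start and after 30 min; difference gives rate.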
BAZ2B inh = BAZ2B (human) inhibition. Potency, µM (doses to about 114 µM), for the others: at the highest dose activity change, negative = inhibition, usual class: inhibitors. 4.4% of 360,000 active. AlphaScreen BAZ2B-H3K14Ac peptide displacement. Q9UIF8. AID 504333; note: % is set by controls: 0 for no effect and ±100 for the full control effect; nearly all actives have a fitted effect of over 60% in size
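AlphaScreen displacement: compounds (up to 110uM) incubated 30 min at room temperature with a preformed 50 nM BAZ2B/50 nM biotinylated H3K14Ac peptide complex in PBS pH 7.4 with Tween-20. Donor and acceptor beads at 10 ug/mL final added, 20 min light-protected before reading.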
L3MBTL1 inh = inhibitors of human L3MBTL1 | Potency, µM (top dose mostly 57.1 µM), for the others: at the top dose activity, negative = inhibition, actives largely listed as inhibitors | AID 485360 | Q9Y468 | AlphaScreen L3MBTL1–H3K9me1 peptide binding | 0.66% of 230,000 active; note: % is set by controls: 0 for no effect and ±100 for the full control effect; nearly all actives have a fitted effect of over 60% in size
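L3MBTL1 (50 nM) pre-complexed 30 min with biotinylated H3(1-15)K9me1 peptide (75 nM), then compounds added for 30 min at room temperature; AlphaScreen streptavidin donor/nickel chelate acceptor beads (10 ug/mL final) read after 30 min dark incubation.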
HP1b binding inh = HP1-beta chromodomain-methylated histone interaction inhibition; AlphaScreen HP1-beta / biotin-H3K9me3 peptide binding; Potency, µM (top dose mostly 114 µM), without a hit: at the top dose activity change, negative = inhibition, usual class: inhibitors; 0.56% of 390,000 active; note: nearly all actives have a fitted effect of over 70% in size
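HP1-beta protein (50 nM final) preincubated 30 min at room temperature with biotinylated H3(1-18)K9me3 peptide (50 nM) in PBS pH 7.4, 0.01% Tween-20, then compound added for 30 min. AlphaScreen streptavidin donor/nickel chelate acceptor beads (10 ug/mL final), 30 min dark, luminescence read.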
G9a inh = blocks human histone lysine methyltransferase G9a. Potency, µM (doses to about 102 µM), without a hit: top-dose activity, negative = inhibition, hits mostly inhibitors. G9a H3K9 monomethylation, AlphaScreen, 2 h. Q96KQ7. 8.8% of 350,000 active. AID 504332; note: % is set by controls: 0 for no effect and ±100 for the full control effect; nearly all actives have a fitted effect of over 75% in size
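Chemiluminescent proximity detection of H3K9 monomethylation, read after 10 min bead incubation in the dark. Reaction: 20 nM G9a, 500 nM biotin-H3K9 peptide, 20 uM SAM cofactor, 2 h, room temperature, following 15 min enzyme-compound preincubation.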
Numbers without * were called inactive; ? = inconclusive; · = no result given; [ ] = dose if it differs, or a comment. Calls come from the whole dose curve; as a rule, active = well fitted curve in the direction sought with a large enough effect; inconclusive = small, poorly fitted or top-dose-only effect, or another doubt; inactive = no such curve, though single readings can be large; an effect the other way counts as inactive or inconclusive. Potency is the fitted concentration of half-maximal effect.

SMILES | JMJD2A Tudor inh | Sfp inh | BAZ2B inh | L3MBTL1 inh | HP1b binding inh | G9a inh
CCCNC(=O)c1ccc2nc(-c3ccccc3)c(-c3ccccc3)nc2c1 | -6%[11.4 µM] | 7% | 11% | 5% | 45% | 0%[59 µM]
Cc1ccccc1C(=O)NNC(=O)C1CCN(C(=O)Nc2ccccc2)CC1 | 5% | · | 1% | -2% | 12% | -36%
COc1ccc(-c2nnc(SCC#CCO)o2)cc1OC | ? | -1% | -2% | 9% | -6% | 16µM*
CSc1cccc(NC(=S)NC(=O)c2cccnc2)c1 | -14% | 13% | -26% | -1% | 28% | ?
O=C(/C=C/c1ccco1)Nc1nc(-c2ccccn2)cs1 | 50µM* | -79% | 28µM* | · | 45µM* | 22µM*
C/C(=N\Nc1nc(-c2ccc(C)cc2C)cs1)c1cc2ccccc2oc1=O | -26% | 40µM* | 5% | 13% | 22% | ?
Cc1cccc(C)c1NC(=O)CN(C)C(=O)CC1CC2CCC1C2 (stereo not drawn) | -8% | · | 10% | -1% | 14% | -12%[59 µM]
C/C(=N\NC(=O)CNc1ccc(F)cc1)c1cc2ccccc2o1 | ? | 1% | ? | -29% | -16% | ?
C=CCn1c(-c2ccc(S(=O)(=O)N3CCOCC3)cc2)csc1=Nc1ccccc1 | ? | -25% | 6.3µM* | -27% | -11% | 7%[0.501 µM]
Cc1cnc(CNc2ncnc3ccc(-c4cccc(C#N)c4)cc23)cn1 | · | 4% | · | · | · | ·
O=C(NC(CO)(CO)CO)c1coc(=O)c(Br)c1 | -7% | -9% | 5% | 51% | 19% | 27%[2.33 µM]
C=C(C)C(=O)Nc1ccc(OC(F)(F)C(F)F)c(NC(=O)C(=C)C)c1 | 79µM* | 2% | 45µM* | ? | 56µM* | ·
CCOc1ccc(CCNC(=O)/C=C/c2ccco2)cc1OCC | -34% | -29% | ? | · | 5% | 35µM*
CCc1nn2c(=O)cc(-c3ccncc3)nc2s1 | -10% | · | · | · | · | ·
Nc1cc(-c2ccccc2)nn1S(=O)(=O)c1ccc(Br)cc1 | -30% | -2% | -7% | · | 32% | 50µM*
CCOC(=O)C1CCC(CN(Cc2ccc(Cl)cc2)S(=O)(=O)c2ccc(Br)cc2)CC1 (stereo not drawn) | -6% | · | 15% | · | 26% | 7%[59 µM]
O=C(CSc1nc(-c2ccccc2)nc2c1Cc1ccccc1O2)Nc1ccccc1 | · | 15% | -1% | · | · | 8%
O=C(O)C(Cc1cn[nH]n1)=NO | 7.9µM* | 79µM* | 25µM* | 8% | ? | 6.3µM*
N=C1/C(=C/c2ccc(-c3cccc(C(=O)O)c3)o2)C(=O)N=C2SC(CC(=O)N3CCOCC3)=NN12 | 20µM* | 19% | 25µM* | · | ? | ?
COc1ccc(-c2nnc3n2N=C(c2c(OC)cccc2OC)CS3)cc1 | -9% | -10% | · | · | · | ·
CC(=N/O)/C(C)=N\NC(=O)c1ccccn1 | -18% | ? | · | · | 33% | 1%
COc1ccc(CCn2c(Br)nc3c2c(=O)[nH]c(=O)n3C)cc1 | -4% | 5% | 17% | 10% | 25% | -41%
Cc1nc2ccccc2c(=O)n1/N=C/c1ccccn1 | -22% | ? | -7% | 11% | 8% | 28µM*
CCc1ccc(-c2nn(-c3ccc(OC)cc3)c3c2cnc2ccc(OC)cc23)cc1 | 0% | · | · | · | 50% | 4%[59 µM]
CCCCc1cc(=O)oc2c(C)c(OCC(=O)N3CCCC3)ccc12 | -8% | 5% | 0% | · | 17% | ·
COC(=O)C1CCN(C(c2ccc(OC)c(OC)c2)c2sc3nc(C)nn3c2O)CC1 (stereo not drawn) | -8% | 20% | 6% | 5% | 44% | ?
O=[N+]([O-])c1ccc(/C=N/NC2=NS(=O)(=O)c3ccccc32)cc1 | -31% | -1% | -25% | -5% | 15% | -3%
